Experimental data published in PubChem BioAssay (NCATS).
Results filed as inconclusive are left out. The source made the active and inactive calls. Calls follow the shape of the dose curve; as a rule, active = well fitted cell-killing curve with a large enough effect; inconclusive = small, poorly fitted or top-dose-only effect, or effect the other way; inactive = flat fitted curve, though single readings scatter.

Experiment: MultiTox-Fluor Cytotoxicity Assay - LYMP1-001 - Dead Cells (AID 946)
Conditions: LYMP1-001 lymphoblastoid cells, dead-cell protease fluorescence; series mostly up to 92.2 µM
Source text: NIH Chemical Genomics Center [NCGC]
NIH Molecular Libraries Screening Centers Network [MLSCN]
National Institutes of Environmental Health Sciences [NIEHS]
National Toxicology Program [NTP]
We have developed a 1536-well cell-based assay for quantitative high throughput screening (qHTS) against a number of cell lines to determine in vitro cytotoxicity of small molecules. This particular assay uses a human lymphoblastoid cell line (LYMP1-001) purchased from Coriell Institute for Medical Research.
NCGC Assay Protocol Summary:
The MultiTox-Fluor Cytotoxicity Assay (Promega) is a homogeneous method to simultaneously measure the relative number of live and dead cells in culture by detecting changes in cell membrane integrity. There are two fluorogenic peptide substrates in the assay reagent. Viable cells are determined when the cell-permeant substrate (GF-AFC) enters the cell and is cleaved by protease from live cells resulting in liberated fluorophore. This live-cell protease activity restricted to viable cells is proportional to cell number. The dead cells are determined by using fluorogenic cell-impermeant peptide substrate (bis-AAF-R110) which cleaved by dead cell proteases leaking from damaged cell membrane.
Using the MultiTox-Fluor Cytotoxicity Assay, the relative number of dead cells was measured in the lymphoblastoid cell line with complete culture medium following compound treatment for 16 hours. The assay was performed in opaque black Kalypsys 1536-well plates. In the screen, tetraoctylammonium bromide was used as positive control. Library compounds were measured for their ability to cause acute toxicity in the cell line, as reflected by an increase in dead cell protease activity, in a concentration-dependent manner. Data were normalized to the controls for basal activity (DMSO only) and 100% stimulation (15 uM tetraoctylammonium bromide). AC50 values were determined from concentration-response data modeled with the standard Hill equation.
qHTS protocol for MultiTox-Fluor Cytotoxicity assay
[Step] [Parameter] [Value] [Description]
1. Reagent; 5 uL; 2500 lymphoblastoid cells/well
2. Time; 5 hr; 37 C incubation
4. Controls; 23 nL; Tetraoctylammonium bromide 6.4pM to 92 uM
5. Time; 16 hr; 37 C incubation
6. Reagent; 5 uL; MuliTox-Fluor Assay reagent
7. Time; 60 min; Room Temperature
8. Detection; dead-cell fluorescence (Ex/Em=485/520); EnVision plate reader
Keywords: cytotoxicity, lymphoblastoid cell line, fluorescence, NTPHTS, NTPHTS_NCGC, NIEHS, EPA, DSSTox, MLSMR, MLSCN, NIH Roadmap, qHTS, NCGC

| Compound | outcome |
| --- | --- |
| Oc1ccc(Cl)cc1Cc1cc(Cl)ccc1O | inactive |
| O=C(O)c1ccc(S(=O)(=O)N(Cl)Cl)cc1 | inactive |
| OC[C@H]1O[C@@H]2O[C@H]3[C@H](O)[C@@H](O)[C@@H](O[C@H]4[C@H](O)[C@@H](O)[C@@H](O[C@H]5[C@H](O)[C@@H](O)[C@@H](O[C@H]6[C@H](O)[C@@H](O)[C@@H](O[C@H]7[C@H](O)[C@@H](O)[C@@H](O[C@H]8[C@H](O)[C@@H](O)[C@@H](O[C@H]1[C@H](O)[C@H]2O)O[C@@H]8CO)O[C@@H]7CO)O[C@@H]6CO)O[C@@H]5CO)O[C@@H]4CO)O[C@@H]3CO | inactive |
| C=C[C@H]1CN2CC[C@H]1C[C@@H]2[C@@H](O)c1ccnc2ccc(OC)cc12 | inactive |
| NCCNc1cccc2ccccc12 | inactive |
| CCCCC(CC)COC(=O)c1ccc(N(C)C)cc1 (centres undefined) | inactive |
| COc1cc([C@H]2Oc3cc([C@H]4Oc5cc(O)cc(O)c5C(=O)[C@@H]4O)ccc3O[C@@H]2CO)ccc1O | inactive |
| NC(=O)c1ccccc1O | inactive |
| CCOc1ccc(NC(C)=O)cc1 | inactive |
| COc1ccc(C(Cl)=C(c2ccc(OC)cc2)c2ccc(OC)cc2)cc1 | inactive |
| COc1ccc(C(=O)c2ccccc2)c(O)c1 | inactive |
| CCCN(CCC)S(=O)(=O)c1ccc(C(=O)O)cc1 | inactive |
| C/C=C/c1ccc(O)c(OC)c1 | inactive |
| CCOc1ccccc1C(N)=O | inactive |
